Source: PubChem (National Center for Advancing Translational Sciences (NCATS))
HT1080 IDH1KD tx = toxicity to HT-1080 IDH1 knockdown cells (counter line). AID 686971. Potency, µM (highest dose often 46.1 µM), inactives show top-dose activity, negative = toxicity, usual class: cytotoxic. 360,000 tested, 2% active. HT-1080 IDH1 knockdown viability, ATP luminescence, 48 h;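 further: potency means the concentration at half of the fitted maximal effect; 0% = DMSO wells and -100% = cell-free medium wells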
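After a 2 h attachment period, IDH1KD HT-1080 cells took pin-transferred compound for 48 h at 37 °C; ATP-based luminescence after 10 min room-temperature reagent incubation reported viability.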
HT1080-NT tox = kills 2HG-producing HT-1080-NT fibrosarcoma cells | AID 686970 | HT-1080-NT fibrosarcoma viability, CellTiter-Glo ATP luminescence, 48 h | Potency, µM (highest dose often 46.1 µM), without a hit: at the top dose activity, negative = less viability, actives largely listed as cytotoxic | 360,000 tested, 1.6% active;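 further: NT is the 2HG producing partner of a matched IDH1 knockdown line; potency means the concentration at half of the fitted maximal effect; 0% = DMSO-treated cells and -100% = media-only wells without cells; nearly all actives have a fitted effect of over 55% in size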
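Toxicity toward the 2HG-producing NT line was scored as %Activity, normalised to DMSO and no-cell wells, from CellTiter-Glo luminescence after 48 hours' treatment.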
HepG2 tox = counter-screen for TGF-b inhibitors: cytotoxicity in HepG2 cells. HepG2 CAGA-GFP viability, ATP luminescence, 18 h. Potency, µM (titrated, usually from 46.1 µM), for inactives: at the top dose activity change, negative = cytotoxicity, actives largely listed as cytotoxic. 410,000 tested, 0.76% active; further: potency means the concentration at half of the fitted maximal effect
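CellTiter-Glo luminescence gave cytotoxicity after 18 hours at 37 degrees C. The cells were HepG2 CAGA-GFP in 1% FBS DMEM, stimulated with 500 pg/mL TGF-beta after compound addition. %Activity was normalised to no-cell wells (complete cell-killing) and DMSO (no toxicity), and curves were fitted and classified.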
Giardia kill = kills Giardia lamblia. AID 540267. 340,000 tested, 0.15% active. Giardia lamblia trophozoite viability. activity change, % at 7.66 µM, hits read low; in the data active means activity change below about -80%; inconclusive means between about -30% and that limit;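 further: parasites exposed to compound for two days anaerobically before the ATP read; on the % scale 0 is the no-effect control and ±100 the full control effect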
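Giardia lamblia trophozoites (100 cells/well) were incubated with compounds for 48 h at 37 deg C under anaerobic conditions. Viability was read as ATP content by one-step luminescence after 15-30 min at room temperature.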
TGFb inhibitor = blocks TGF-b signaling | HepG2 CAGA-GFP TGF-b/SMAD3 reporter, GFP fluorescence, 18 h; TGF-beta stimulated, 500 pg/mL final | Potency, µM (titrated, usually from 46.1 µM), for the others: at the top dose activity, negative = inhibition, usual class: inhibitors | 410,000 tested, 1.2% active | AID 588855; further: potency means the concentration at half of the fitted maximal effect; on the % scale 0 is the no-effect control and ±100 the full control effect; nearly all actives have a fitted effect of over 65% in size
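TGF-beta reporter screen: HEPG2 CAGA-GFP, 1% FBS, 500 pg/mL TGF-beta final, 18 h; per-cell GFP summed per well; curves fitted and categorized by class.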
IL1B secr inh = blocks inflammasome-driven IL-1 beta release; THP-1 LPS/ATP IL-1B secretion, AlphaLISA, 16 h; hits give low values; activity change, % at 57.5 µM; 360,000 tested, 4.7% active; AID 743279; in the data active means activity change below about -50%; inconclusive means mostly about -30% to -49%; further: on the % scale 0 is the no-effect control and ±100 the full control effect
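THP-1 cells pretreated 1 hr with compounds (up to 57.5 uM final), then stimulated with LPS (250 ng/mL final) plus ATP (1.25 mM final); secreted IL-1B measured by AlphaLISA after 16 hr, decreased signal indicating inhibition.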
Active calls of the source: *; ! = a repeat was not active. Sampled rows, rich in hits. Any-hit rate of the full collection: about 6.5%. Unless noted, the call rests on the fitted dose curve; in most records, active means well fitted curve in the direction sought with a large enough effect; inconclusive means small, poorly fitted or top-dose-only effect, or another doubt; inactive means no such curve, though single readings can be large; an effect the other way counts as inactive or inconclusive.

Results for COc1cccc(C(=O)Nc2cc(C(=O)NCc3ccc(C)cc3)ccc2N2CCC3(CC2)CC(c2cccc(Br)c2)=NO3)c1 ?
HT1080 IDH1KD tx: 0.0%; HT1080-NT tox: 0.0%; HepG2 tox: -3.6%; Giardia kill: -29.8; TGFb inhibitor: -1.4%; IL1B secr inh: -5.3

How did CCN(CC)CCOc1ccc(/C(=C(\Cl)c2ccccc2)c2ccccc2)cc1 do in these assays?
HT1080 IDH1KD tx: 14.6µM*; HT1080-NT tox: 4.61µM*; HepG2 tox: -103.3%; Giardia kill: -16.7; TGFb inhibitor: inconclusive; IL1B secr inh: -15.2

What do the screens show for `CN1CCN(C2CN(Cc3cn(Cc4ccc(F)cc4)nn3)S(=O)(=O)C2)CC1` (stereo unspecified)?
HT1080 IDH1KD tx: 9.9%; HT1080-NT tox: 20.0%; IL1B secr inh: -64.6*

What do the screens show for `O=C(NCCOc1ccccc1)C1Nc2ccc(C(F)(F)F)cc2C2c3ccccc3CC12` (stereo unspecified)?
HT1080 IDH1KD tx: inconclusive; HT1080-NT tox: inconclusive; HepG2 tox: 15.8µM*; Giardia kill: -21.8; TGFb inhibitor: inconclusive; IL1B secr inh: -74.0*

How did O[C@@H]1CN(CC2CCCCC2)[C@@H](c2ccccc2)C[C@H]1n1cc(C2CC2)nn1 do in these assays?
HT1080 IDH1KD tx: 4.4%; HT1080-NT tox: 5.7%; HepG2 tox: -5.2%; TGFb inhibitor: -0.9%; IL1B secr inh: 2.6

How did COc1cc2c(cc1N)-c1ccc(N)cc1C2=O do in these assays?
HT1080 IDH1KD tx: -3.4%; HT1080-NT tox: 3.2%; HepG2 tox: -2.3%; TGFb inhibitor: -3.6%; IL1B secr inh: -63.6*

How did Cc1cc(C)cc(Cn2cc(CN3CC(N(C)C)CS3(=O)=O)nn2)c1 (stereo unspecified) do in these assays?
HT1080 IDH1KD tx: 1.0%; HT1080-NT tox: 17.2%; IL1B secr inh: 5.0

Results for CC1=CC(C)(C)N(S(=O)(=O)c2ccc(C)cc2)c2ccccc21 ?
HT1080 IDH1KD tx: inconclusive; HT1080-NT tox: 6.31µM*; HepG2 tox: -35.5%; Giardia kill: 5.8; TGFb inhibitor: inconclusive; IL1B secr inh: 33.6

How did CSc1ncc(C(=O)N2CCN(c3cc(Cl)ccc3C)CC2)c(C)n1 do in these assays?
HepG2 tox: -20.8%; TGFb inhibitor: -24.0%

How did Cc1ccc(C2=N/C(=C\c3cccs3)C(=O)N2Nc2ccccc2)cc1 do in these assays?
HT1080 IDH1KD tx: -24.5%; HT1080-NT tox: -19.2%; HepG2 tox: 3.6%; Giardia kill: -24.8; TGFb inhibitor: inconclusive; IL1B secr inh: -18.9

How did CCN(C(=O)CSc1ccc2ccccc2n1)C1CCCCC1 do in these assays?
HT1080 IDH1KD tx: 19.0%; HT1080-NT tox: 18.7%; HepG2 tox: 5.4%; Giardia kill: 3.5; TGFb inhibitor: inconclusive; IL1B secr inh: -68.8*

How did COc1ccccc1CN1CCC(CNS(=O)(=O)c2cc(-c3onc(C)c3C)ccc2OC)CC1 do in these assays?
HT1080 IDH1KD tx: 18.4µM*; HT1080-NT tox: 18.4µM*; HepG2 tox: -16.4%; Giardia kill: 3.8; TGFb inhibitor: inconclusive; IL1B secr inh: inconclusive

How did COc1ccc(C(=O)Nc2cc(-c3ccccc3)nn2-c2ccccc2F)cc1 do in these assays?
HT1080 IDH1KD tx: -3.2%; HT1080-NT tox: -16.6%; HepG2 tox: -14.9%; Giardia kill: 1.1; TGFb inhibitor: inconclusive; IL1B secr inh: inconclusive

Results for Cc1ccc(NC(=O)CCN2CCN(C/C=C/c3ccccc3)CC2)cc1C ?
HT1080 IDH1KD tx: -14.1%; HT1080-NT tox: -5.2%; HepG2 tox: -42.6%; Giardia kill: -18.8; TGFb inhibitor: 0.0%; IL1B secr inh: -53.1*

What do the screens show for `C/C=C1\COC(C(=O)NCCCN2CCCC2=O)(C(F)(F)F)C=C1C=C(C)C` (stereo unspecified)?
HT1080 IDH1KD tx: 9.3%; HT1080-NT tox: 1.2%; HepG2 tox: 11.2µM*!; Giardia kill: 1.8; TGFb inhibitor: inconclusive; IL1B secr inh: -8.0

What do the screens show for `N#Cc1cc2c(nc1SCc1ccccc1)CCCCC2`?
HT1080 IDH1KD tx: 6.4%; HT1080-NT tox: 5.5%; HepG2 tox: 0.4%; Giardia kill: 2.0; TGFb inhibitor: 0.2%; IL1B secr inh: 14.8

What do the screens show for `CC(OC(=O)c1ccc(S(C)(=O)=O)c([N+](=O)[O-])c1)C(=O)NC1C2CC3CC(C2)CC1C3` (stereo unspecified)?
HepG2 tox: -100.8%; TGFb inhibitor: 3.16µM*

Results for O=C(CN1C(=O)c2ccccc2C1=O)Nc1ccccc1 ?
HT1080 IDH1KD tx: 2.8%; HT1080-NT tox: 14.4%; HepG2 tox: 5.9%; Giardia kill: -9.5; TGFb inhibitor: inconclusive; IL1B secr inh: 33.1

How did COC(=O)c1c(NC(=O)c2cccc(S(=O)(=O)N3CCN(C)CC3)c2)sc(C)c1C do in these assays?
HT1080 IDH1KD tx: -25.9%; HT1080-NT tox: -13.3%; HepG2 tox: -21.6%; Giardia kill: 1.3; TGFb inhibitor: 15.9%; IL1B secr inh: -76.8*

What do the screens show for `Cc1ccc(Cl)c2sc(NC(=O)C3CC3)nc12`?
HT1080 IDH1KD tx: 12.2%; HT1080-NT tox: 16.4%; HepG2 tox: 11.2µM*; Giardia kill: 1.8; TGFb inhibitor: inconclusive; IL1B secr inh: 11.0

How did Cc1ccc(C(=O)NCc2ccco2)cc1[N+](=O)[O-] do in these assays?
HT1080 IDH1KD tx: 5.5%; HT1080-NT tox: 11.0%; HepG2 tox: 2.9%; Giardia kill: 0.2; TGFb inhibitor: -1.1%; IL1B secr inh: -3.5

How did Cc1nc(N2CCN(Cc3ccc(Cl)cc3)CC2)c2oc3ccccc3c2n1 do in these assays?
HT1080 IDH1KD tx: inconclusive; HT1080-NT tox: -24.0%; HepG2 tox: -9.2%; Giardia kill: 6.2; TGFb inhibitor: -14.3%; IL1B secr inh: -63.4*

Results for COc1ccccc1C(=O)NCCC(=O)Nc1ccc(S(=O)(=O)Nc2ncccn2)cc1 ?
HT1080 IDH1KD tx: 8.2%; HT1080-NT tox: 13.7%; HepG2 tox: 5.6%; Giardia kill: 20.4; TGFb inhibitor: 1.3%; IL1B secr inh: 34.2

What do the screens show for `Cc1ccc(NC(=O)c2cc(N3CCOCC3)nc3ccccc23)cc1`?
HT1080 IDH1KD tx: inconclusive; HT1080-NT tox: 10µM*; HepG2 tox: -6.5%; Giardia kill: 22.4; TGFb inhibitor: -6.7%; IL1B secr inh: -5.3

Results for O=C(Nc1cccnc1)C12CC3CC(CC(C3)C1)C2 ?
HT1080 IDH1KD tx: -5.2%; HT1080-NT tox: 10.1%; HepG2 tox: -3.1%; Giardia kill: 15.5; TGFb inhibitor: -6.5%; IL1B secr inh: -3.3

How did O=c1[nH]c2ccccc2c(=O)n1CCCO do in these assays?
HT1080 IDH1KD tx: 10.5%; HT1080-NT tox: 6.1%; HepG2 tox: -2.8%; Giardia kill: -6.2; TGFb inhibitor: 10.0%; IL1B secr inh: 1.9
